This note sets out measurements from PubChem BioAssay.

Calls of active or inactive are those of the source.

Assay [1] in a line: small molecules captured by biotinylated probe aFSTL3 – biochemical, small-molecule microarray, fluorescence 635/667, stem cell growth factor project, primary screen (AID 1064).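 Further: measures binding of the biotinylated anti-FSTL3 antibody to printed compounds.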 Particulars: higher = more signal.
Assay [2] in a line: binders from COS7 lysate, DM2A8 probe, primary screen, torsin A project, cell lysate, small-molecule microarray, fluorescence 635/667 (AID 1065). To be noted: higher = more signal, COS7 lysate expressing mutant human TOR1A.
Assay [3] in a line: small molecules captured by biotinylated probe aFGF2 – biochemical, small-molecule microarray, fluorescence 635/667, stem cell growth factor project, primary screen (AID 1067).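 Further: measures binding of biotinylated aFGF2 protein to printed compounds on slides; z-score merges feature fluorescence and signal-to-noise across triplicate slides.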 Particulars: higher = more signal.
Assay [4] is described as follows: small molecules captured by biotinylated probe aFGF10 – biochemical, small-molecule microarray, fluorescence 635/667, stem cell growth factor project, primary screen (AID 1071).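 Further: score merges 667 nm spot intensity and signal to noise from triplicate slides.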 To be noted: higher = more signal.
The target in assay [5] is Neurogenic locus notch homolog protein 2 (Homo sapiens) (UniProt Q04721). Nature of the assay: small molecules binding Notch2 protein – biochemical, small-molecule microarray, 635 nm fluorescence, stem cell growth factors, primary screen (AID 1073). To be noted: higher = more signal.
Assay [6] addresses Pro-neuregulin-1, membrane-bound isoform (Homo sapiens) (UniProt Q02297). Nature of the assay: small molecules binding neuregulin-1 protein – biochemical, small-molecule microarray, fluorescence 635/667, psychiatric disease protein project, primary screen (AID 1075).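 Further: score combines 667 nm spot fluorescence with signal to noise.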 To be noted: NRG1 binding, 635 nm fluorescence, higher = more signal.
The test system of assay [7] is Neuregulin-1 EGF-like domain. Description: small molecules binding NRG1 EGF domain – biochemical, small-molecule microarray, 635 nm fluorescence, primary screen (AID 1081).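 Further: binding of the protein to compounds printed on small-molecule microarray slides.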 Particulars: higher = more signal.
A short description of assay [8]: FRG1 expression reporter modulators in myotubes – cell-based, C2C12 myotubes, firefly/Renilla luciferase, luminescence, FRG1 inhibition for FSHD, primary screen (AID 1084). To be noted: FRG1 promoter luciferase, higher = more signal, called active from +8 up or from −8 down.
The nature of assay [9]: small molecules captured by biotinylated probe aFST – biochemical, small-molecule microarray, fluorescence 635/667, stem cell growth factor project, primary screen (AID 1086).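 Further: score merges 667 nm fluorescence with signal-to-noise of each printed compound spot.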 Particulars: higher = more signal.
The nature of assay [10]: binders of probe aHhip on microarray, primary screen, stem cell growth factor project, biochemical, small-molecule microarray, fluorescence 635/667 (AID 1087).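 Further: score merges spot fluorescence at 667nm with spot signal to noise ratio.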 To be noted: higher = more signal.
Assay [11] concerns PRMT1 (protein arginine N-methyltransferase 1). Nature of the assay: small molecules binding arginine methyltransferase PRMT1 – biochemical, small-molecule microarray, 635 nm fluorescence, primary screen (AID 1088).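 Further: binding of Prmt1 protein to compounds spotted on small-molecule microarray slides.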 To be noted: higher = more signal.
Assay [12] in a line: growth effects on S. cerevisiae YJM789 – YJM789 clinical isolate, OD600, 24 h, basal, primary screen (AID 1089).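 Further: growth of clinical yeast isolate S. cerevisiae YJM 789 seeded 1000 cells per well; test concentration not given here.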 To be noted: higher = more signal, called active from +8 up or from −8 down.
Assay [13] can be described thus: S. pombe growth modifiers, basal conditions – strain 972, OD600, 24 h, no modulator, primary screen (AID 1090).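 Further: basal condition with compound alone and no growth modifier present; test concentration not given here.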 To be noted: S. pombe 972 growth, higher = more signal, called active from +8 up or from −8 down.
A short description of assay [14]: budding yeast growth modifiers under rapamycin – strain BY4716, OD600, 96 h, primary screen (AID 1091). Further: test concentration not given here. To be noted: S. cerevisiae BY4716 + rapamycin, higher = more signal, called active from +8 up or from −8 down.
In assay [15] the target is Torsin-1A-interacting protein 2 (Homo sapiens) (UniProt Q8NFQ8). Description: small molecules binding lysate-expressed LULL1 – cell lysate, human LULL1 lysate, 635/667 nm fluorescence, primary screen (AID 1092).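 Further: probe is lysate of COS7 cells overexpressing human LULL1; score merges per-feature 667 nm fluorescence with signal-to-noise.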 To be noted: small-molecule microarray, hLULL1 lysate binding, 635 nm fluorescence; higher = more signal.
Chain of Torsin-1A-interacting protein 2 (Homo sapiens) (Q8NFQ8 whole entry, looked up): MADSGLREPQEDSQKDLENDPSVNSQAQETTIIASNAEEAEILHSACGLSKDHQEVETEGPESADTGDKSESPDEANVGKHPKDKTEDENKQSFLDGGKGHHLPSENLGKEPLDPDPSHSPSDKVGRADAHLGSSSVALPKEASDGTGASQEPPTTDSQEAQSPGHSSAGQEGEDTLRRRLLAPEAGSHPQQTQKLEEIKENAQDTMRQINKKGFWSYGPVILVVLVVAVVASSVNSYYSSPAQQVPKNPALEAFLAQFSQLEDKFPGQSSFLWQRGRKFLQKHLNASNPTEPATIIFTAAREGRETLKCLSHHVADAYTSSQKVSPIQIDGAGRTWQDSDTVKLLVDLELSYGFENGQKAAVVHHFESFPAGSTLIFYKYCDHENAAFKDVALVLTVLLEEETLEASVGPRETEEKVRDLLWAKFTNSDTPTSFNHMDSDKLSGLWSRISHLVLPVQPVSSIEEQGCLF
A short description of assay [16]: optical density change of DRC41 E. coli – strain DRC41, OD650, 24 h, E. coli filamentation project, primary screen (AID 1093).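 Further: MC1000 strain lacking acrAB efflux and sulA so SOS filamentation is blocked; test concentration not given here.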 Particulars: E. coli DRC41 growth, higher = more signal, called active from +8 up or from −8 down.
Assay [17] can be described thus: probe aLefty2 binding to arrayed compounds – biochemical, biotinylated probe, 635/667 nm fluorescence, primary screen (AID 1094).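 Further: score merges spot fluorescence near 667 nm with spot signal-to-noise ratio.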 To be noted: small-molecule microarray, higher = more signal.
In assay [18] the test system is Noggin (protein binding on small-molecule microarray). Nature of the assay: small molecules binding Noggin protein – biochemical, 635/667 nm fluorescence, primary screen (AID 1095).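 Further: score merges 667 nm feature fluorescence with signal to noise over triplicate slides.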 Particulars: 635 nm fluorescence, higher = more signal.
Assay [19] has as its target Neurogenic locus notch homolog protein 3 (Homo sapiens) (UniProt Q9UM47). Description: small molecules binding NOTCH3 protein – biochemical, 635/667 nm fluorescence, primary screen (AID 1096). To be noted: small-molecule microarray, 635 nm fluorescence, higher = more signal.
Assay [20] is described as follows: probe aEGFR binding to arrayed compounds – biochemical, biotinylated probe, 635/667 nm fluorescence, primary screen (AID 1097).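 Further: probe is a biotinylated anti-EGFR antibody binding compounds printed on slides; score combines fluorescence near 667 nm and signal to noise of each spot.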 Particulars: small-molecule microarray, higher = more signal.

Chain of Neurogenic locus notch homolog protein 3 (Homo sapiens) (Q9UM47 whole entry, looked up): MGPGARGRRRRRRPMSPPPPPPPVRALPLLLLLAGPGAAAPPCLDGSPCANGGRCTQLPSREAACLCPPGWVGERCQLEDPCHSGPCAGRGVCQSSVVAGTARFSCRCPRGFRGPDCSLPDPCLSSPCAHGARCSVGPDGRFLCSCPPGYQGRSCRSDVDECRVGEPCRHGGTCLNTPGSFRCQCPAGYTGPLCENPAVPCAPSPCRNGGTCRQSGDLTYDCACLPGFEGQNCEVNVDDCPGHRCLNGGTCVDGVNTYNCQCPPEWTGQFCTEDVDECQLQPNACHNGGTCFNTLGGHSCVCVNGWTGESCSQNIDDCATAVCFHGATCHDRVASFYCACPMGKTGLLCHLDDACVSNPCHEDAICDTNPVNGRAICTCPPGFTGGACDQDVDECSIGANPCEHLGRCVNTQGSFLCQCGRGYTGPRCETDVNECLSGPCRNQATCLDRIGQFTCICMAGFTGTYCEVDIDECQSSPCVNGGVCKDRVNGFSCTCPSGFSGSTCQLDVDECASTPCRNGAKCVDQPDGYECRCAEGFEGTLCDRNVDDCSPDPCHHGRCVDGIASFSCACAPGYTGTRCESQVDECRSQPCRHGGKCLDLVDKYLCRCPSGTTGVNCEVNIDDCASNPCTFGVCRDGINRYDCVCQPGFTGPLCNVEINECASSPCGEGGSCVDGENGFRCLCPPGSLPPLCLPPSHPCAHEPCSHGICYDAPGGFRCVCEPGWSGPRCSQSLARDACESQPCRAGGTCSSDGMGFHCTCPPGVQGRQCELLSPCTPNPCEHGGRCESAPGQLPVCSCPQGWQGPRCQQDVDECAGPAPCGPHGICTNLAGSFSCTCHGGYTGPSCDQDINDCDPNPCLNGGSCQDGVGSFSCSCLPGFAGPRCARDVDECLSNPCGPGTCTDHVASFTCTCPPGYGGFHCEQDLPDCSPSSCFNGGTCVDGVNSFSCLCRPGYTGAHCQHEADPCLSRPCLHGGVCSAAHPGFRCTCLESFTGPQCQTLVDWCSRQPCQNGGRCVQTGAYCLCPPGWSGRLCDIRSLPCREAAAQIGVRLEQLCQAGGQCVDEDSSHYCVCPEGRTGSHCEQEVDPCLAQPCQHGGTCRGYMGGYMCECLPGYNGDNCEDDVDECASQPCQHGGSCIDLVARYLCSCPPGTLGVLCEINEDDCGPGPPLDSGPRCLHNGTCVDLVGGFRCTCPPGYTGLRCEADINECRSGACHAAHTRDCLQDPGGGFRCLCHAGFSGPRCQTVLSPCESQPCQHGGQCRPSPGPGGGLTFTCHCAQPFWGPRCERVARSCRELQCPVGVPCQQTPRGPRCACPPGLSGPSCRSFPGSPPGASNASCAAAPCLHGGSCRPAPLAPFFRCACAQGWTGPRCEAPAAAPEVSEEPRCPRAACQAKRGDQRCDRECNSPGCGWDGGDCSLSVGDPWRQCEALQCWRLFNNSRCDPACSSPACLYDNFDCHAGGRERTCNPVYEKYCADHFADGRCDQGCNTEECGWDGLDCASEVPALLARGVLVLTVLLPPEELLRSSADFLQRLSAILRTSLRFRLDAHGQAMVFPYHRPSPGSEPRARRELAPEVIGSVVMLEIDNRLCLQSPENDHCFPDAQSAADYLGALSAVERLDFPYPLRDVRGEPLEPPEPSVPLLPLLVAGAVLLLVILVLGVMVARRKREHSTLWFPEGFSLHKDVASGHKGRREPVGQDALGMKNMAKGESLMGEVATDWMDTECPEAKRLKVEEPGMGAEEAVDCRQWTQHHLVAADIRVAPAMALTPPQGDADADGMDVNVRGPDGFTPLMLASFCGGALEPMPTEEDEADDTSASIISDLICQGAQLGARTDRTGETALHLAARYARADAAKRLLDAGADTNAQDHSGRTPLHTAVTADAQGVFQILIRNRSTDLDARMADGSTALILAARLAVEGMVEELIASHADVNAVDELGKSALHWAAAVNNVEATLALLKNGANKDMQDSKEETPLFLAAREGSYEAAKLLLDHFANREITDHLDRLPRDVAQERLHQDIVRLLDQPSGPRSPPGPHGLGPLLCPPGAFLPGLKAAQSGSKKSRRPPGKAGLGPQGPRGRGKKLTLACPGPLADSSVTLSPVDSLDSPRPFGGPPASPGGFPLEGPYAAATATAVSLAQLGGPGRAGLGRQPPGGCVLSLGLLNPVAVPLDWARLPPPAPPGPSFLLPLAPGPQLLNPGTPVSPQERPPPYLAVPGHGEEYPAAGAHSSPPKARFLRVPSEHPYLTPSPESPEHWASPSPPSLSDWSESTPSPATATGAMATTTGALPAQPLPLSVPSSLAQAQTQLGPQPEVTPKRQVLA
Chain of Pro-neuregulin-1, membrane-bound isoform (Homo sapiens) (Q02297 whole entry, looked up, the tested form may be a part, canonical isoform): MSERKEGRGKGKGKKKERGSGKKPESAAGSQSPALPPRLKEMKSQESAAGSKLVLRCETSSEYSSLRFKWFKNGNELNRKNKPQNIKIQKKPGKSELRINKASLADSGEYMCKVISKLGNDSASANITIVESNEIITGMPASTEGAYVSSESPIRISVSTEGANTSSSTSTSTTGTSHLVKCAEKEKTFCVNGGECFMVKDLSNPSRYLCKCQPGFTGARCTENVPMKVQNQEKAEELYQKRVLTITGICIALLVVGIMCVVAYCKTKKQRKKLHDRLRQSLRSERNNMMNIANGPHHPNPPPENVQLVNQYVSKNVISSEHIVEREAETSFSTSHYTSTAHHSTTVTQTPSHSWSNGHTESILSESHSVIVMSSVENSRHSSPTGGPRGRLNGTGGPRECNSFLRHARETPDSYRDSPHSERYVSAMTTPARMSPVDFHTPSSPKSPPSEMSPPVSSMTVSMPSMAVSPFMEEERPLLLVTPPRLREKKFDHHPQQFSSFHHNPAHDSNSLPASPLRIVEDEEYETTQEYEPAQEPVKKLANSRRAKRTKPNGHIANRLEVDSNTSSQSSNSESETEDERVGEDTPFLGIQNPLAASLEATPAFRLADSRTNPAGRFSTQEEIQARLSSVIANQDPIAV

`Cc1ccc(S[C@]2(C(=O)NCCN3CCOCC3)CC(=O)N(Cc3cc(C(F)(F)F)cc(C(F)(F)F)c3)[C@@H]2c2ccc(CO)cc2I)cc1`: the composite z-score in [1] was 0.428; in assay [2], -0.542; in assay [3], -0.131; in assay [4] it was -0.44; in assay [5], -0.297; in assay [6], 1.98. Also, the composite z-score is 0.0049 in [7]; 0.0607 in [9]; 0.0333 in assay [10]; 0.95 in assay [11]; 0.509 in assay [15]; -0.183 in assay [17]. Further, the composite z-score is -1.06 in [18], -0.122 in assay [19] and -0.0828 in assay [20]. The z-score in assay [8] is 0.679 (inactive); in [12], -3.19 (inactive); in assay [13] it was -4.73 (inactive); in [14], 14.2 (active); in assay [16], -1.52 (inactive).

On to `Cc1ccc(S[C@]2(C(=O)NC3CC3)CC(=O)N(Cc3ccccc3)[C@@H]2c2ccc(CO)cc2)cc1`, for which the composite z-score in assay [1] was 0.462; in assay [2], -1.21; in [3], -0.118; in assay [4], -0.0824; in [5], -0.764; in assay [6] it was -0.419. The composite z-score is 0.0059 in assay [7]; 0.135 in [9]; -0.247 in assay [10]; 0.0655 in [11]; 2.08 in assay [15]; 0.0704 in [17]. The figures for the composite z-score in [18], in assay [19] and in [20] were -0.347, -0.462 and -0.0778, respectively. Moreover, the z-score in assay [8] was -1.17 (inactive); in assay [12], -0.592 (inactive); in assay [13], -0.852 (inactive); in assay [14], -0.168 (inactive); in [16], -0.445 (inactive).

`COCCOC(=O)N1C(=O)[C@@]2(c3cc(C#CCNC(N)=O)ccc31)[C@H](c1ccc(O)cc1)N1[C@H](c3ccccc3)[C@H](c3ccccc3)OC(=O)[C@H]1[C@@H]2C(=O)Nc1nc2ccccc2s1`: the composite z-score in [1] is 0.764; in assay [2], 0.172; in assay [3] it was -0.0736; in [4], 0.826; in [5], 1.27; in [6], 0.787. The composite z-score in [7] is 0.297; in assay [9] it was 0.522; in assay [10] it was -0.0994; in [11] it was 0.902; in assay [15], 1.01; in [17] it was 0.218. In addition, the composite z-score in [18] came out at 1.23; in [19] it was 1.04; in [20] it was 0.13. For the same compound, the z-score is -0.0332 (inactive) in assay [8]; -2.82 (inactive) in assay [12]; -1.55 (inactive) in [13]; -1.12 (inactive) in assay [14]; 3.57 (inactive) in [16].

For the compound `CN1CCC(CCCO)=CC1c1ccc(CN2CCCC2)cc1` (stereo not given), the composite z-score was 1.16 in [1]; 2.31 in assay [2]; 0.0626 in assay [3]; 0.789 in assay [4]; 1.12 in assay [5]; 1.7 in assay [6]. Further, the composite z-score in assay [7] is 1.27; in [9] it was 0.612; in [10], -0.0237; in [11], 1.54; in [15], 2.18; in assay [17], 0.36. Besides, the results for the composite z-score in assay [18], in [19] and in assay [20] were 1.72, 1.07 and 0.337, respectively. Also, the z-score in [8] is 0.745 (inactive); in [12] it was -1.05 (inactive); in assay [13] it was -2.41 (inactive); in [14] it was -0.763 (inactive); in assay [16] it was -0.145 (inactive).

With `C=C(COC)/C(=C/C[C@H](OC(=O)c1ccncc1)c1cccc(OCCO)c1)c1cc(C(=O)OC)ccc1OC`, the composite z-score in assay [1] is -0.282; in [2], 0.635; in [3], -0.116; in assay [4], 0.783; in assay [5] it was 0.0724; in assay [6] it was 0.555. Also, the composite z-score in [7] was 1.27; in [9], -0.0832; in [10], 0.0505; in assay [11], 1.48; in [15] it was 1.95; in [17], -0.128. Moreover, the composite z-score in assay [18] is 0.604; in assay [19] it was 0.679; in assay [20] it was -0.139. Moreover, the z-score is -0.889 (inactive) in assay [8]; 0.447 (inactive) in assay [12]; -1.01 (inactive) in assay [13]; -0.429 (inactive) in assay [14]; 0.973 (inactive) in assay [16].
